Screens as filed in PubChem.
This is a sample that favours compounds with a hit; in the whole collection about 3.1% have one here.
Tau ThT inhib – blocks human tau fibril formation measured by thioflavin T. recombinant tau K18 P301L, heparin-induced fibrillization, ThT fluorescence. Potency, µM (titrated, usually from 57.4 µM), for the others: at the top dose activity, negative = inhibition, most hits filed as inhibitors. AID 1460. 2.1% of 270,000 active; further: nearly all actives have a fitted effect of over 55% in size
Target sequence (P10636 561-689 P618L limits assumed): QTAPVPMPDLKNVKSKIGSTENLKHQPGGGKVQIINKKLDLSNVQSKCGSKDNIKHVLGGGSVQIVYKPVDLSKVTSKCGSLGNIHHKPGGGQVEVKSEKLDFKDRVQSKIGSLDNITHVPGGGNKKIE
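ThT emission at 510 nm, taken 1 hr after adding 30 uM dye, quantifies aggregates formed when 20 uM heparin acts on human tau K18 P301L for 6 hr at 37 C.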
Tau FP inhib – blocks human tau fibril formation measured by polarization | AID 1468 | 0.39% of 280,000 active | Potency, µM (doses to about 57.7 µM), inactives show at the highest dose activity, negative = inhibition, most hits filed as inhibitors | K18 P301L tau heparin fibrillization, Alexa594 FP, 6 h | P10636; further: nearly all actives have a fitted effect of over 55% in size
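Human K18 P301L fragment (15 uM unlabeled plus 0.24 uM Alexa 594-labeled) in 100 mM sodium acetate pH 7 with compound, aggregation induced by 20 uM heparin for 6 hr at 37 C. ThT (30 uM) added for 1 hr, then Alexa 594 FP read.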
Tau fluor cs – counter-screen for tau fibril formation inhibitors | tau K18 P301L Alexa594 fluorescence, heparin fibrillization | Potency, µM (doses to about 57.7 µM), inactives show at the top dose activity change, negative = decrease | 0.93% of 280,000 active; further: nearly all actives have a fitted effect of over 55% in size
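Human tau K18 P301L (15 uM unlabeled, 0.24 uM Alexa 594-labeled) in 100 mM sodium acetate pH 7 with 20 uM heparin, 6 hr at 37 C. ThT 30 uM added, 1 hr ambient; Alexa 594 FP and total fluorescence read at 555/632 nm.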
TexasRed fluor – Texas Red fluorescence interference in TRb-SRC2 counter-screen; TRb/SRC2 Texas Red total fluorescence interference; Potency, µM (highest dose often 106 µM), for the others: at the top dose fluorescence change, negative = quenching; AID 1479; 0.29% of 280,000 active; active means well fitted curve in either direction with a large enough effect; inconclusive means small, poorly fitted or top-dose-only effect
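Human TRβ ligand-binding domain (0.6 uM) and Texas Red SRC2 peptide (20 nM) in Tris buffer with 1 uM T3 and 5% DMSO were incubated with pinned compound for 5 hr at ambient temperature. Total fluorescence was computed as S + 2P (555/632 nm).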
TRb SRC2 PPI – disrupts binding of human TR beta to SRC2; TRbeta-SRC2 peptide binding, fluorescence polarization; receptor liganded with 1 µM T3; 0.065% of 280,000 active; P10828; Potency, µM (highest dose often 106 µM), without a hit: at the highest dose activity change, negative = inhibition, most hits filed as inhibitors; AID 1469;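 further: plate controls were bound peptide for no effect and peptide without receptor for full effect; nearly all actives have a fitted effect of over 50% in size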
Target sequence (P10828 whole entry, looked up): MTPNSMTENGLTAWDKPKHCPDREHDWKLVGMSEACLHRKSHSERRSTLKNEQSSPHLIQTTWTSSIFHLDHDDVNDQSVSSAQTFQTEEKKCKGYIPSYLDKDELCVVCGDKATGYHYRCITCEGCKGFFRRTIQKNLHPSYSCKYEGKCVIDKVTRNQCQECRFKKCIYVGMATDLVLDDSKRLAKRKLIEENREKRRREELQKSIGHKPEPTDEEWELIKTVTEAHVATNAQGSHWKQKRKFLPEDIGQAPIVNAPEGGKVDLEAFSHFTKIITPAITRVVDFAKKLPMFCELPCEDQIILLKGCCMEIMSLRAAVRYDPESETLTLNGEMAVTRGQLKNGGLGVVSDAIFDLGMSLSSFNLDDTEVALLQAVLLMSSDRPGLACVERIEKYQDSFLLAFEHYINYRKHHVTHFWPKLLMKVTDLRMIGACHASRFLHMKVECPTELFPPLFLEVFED
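Decrease in fluorescence polarization of 20 nM Texas Red SRC2 coactivator peptide flagged inhibition of its binding to 0.6 uM TRb LBD; 1 uM T3 included, incubation 5 hr, ex 555/em 632 nm.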
* = called active by the depositor; ? = inconclusive; . = no result shown; [ ] = remark or other dose. Unless noted, the call rests on the fitted dose curve; in most records, active means well fitted curve in the direction sought with a large enough effect; inconclusive means small, poorly fitted or top-dose-only effect, or another doubt; inactive means no such curve, though single readings can be large; an effect the other way counts as inactive or inconclusive. Unless noted, on the % scale 0 is the no-effect control and ±100 the full control effect; potency means the concentration at half of the fitted maximal effect.

SMILES	Tau ThT inhib	Tau FP inhib	Tau fluor cs	TexasRed fluor	TRb SRC2 PPI
C/C(=N\Nc1ccccc1)c1cc2ccccc2oc1=O	11µM*	?	?	-2%	1%
COc1cc(C(=O)N2CCC(O)(c3ccccc3)CC2)cc(OC)c1OC	-12%	4%	-8%	0%	5%
CCNc1ccccc1	.	.	.	0%	5%
CC1CCN(c2ccc(/C=N\Nc3nncn3N)cc2[N+](=O)[O-])CC1	10µM*	-3%	-29%	1%	-1%
COC(=O)c1ccccc1N=Nc1c(N)n[nH]c1N	?	8%	-13%	0%	-4%
CCOC(=O)c1cnc2c(cnn2CC)c1NN=C(C)C	?	-2%	-16%	-2%	-3%
C[Si](Cl)(Cl)c1ccccc1	.	.	.	0%[201 µM]	-1%[201 µM]
Cc1[nH]c2ccccc2c1/C=N/Nc1ccc([N+](=O)[O-])cc1S(=O)(=O)Nc1ccc(Cl)cc1	3.2µM*	2%	3.2µM*[quencher]	-1%	-18%
COc1ccc(-c2cc(C(=O)Nc3cc(OC)cc(C(=O)Nc4cccc(C(F)(F)F)c4)c3)[nH]n2)cc1	-1%	?	?	-16%	?
Cc1[nH]c2ccccc2c1/C=N/NC(=O)c1cc(-c2ccccc2)n[nH]1	.	?	16µM*[quencher]	-18%	19%
CC1=NC(=O)C(N=Nc2cccc(O)c2)N1c1ccccc1 (stereo unspecified)	5µM*	-4%	?	-7%	-1%
CCN(CC)c1ccc(N=Cc2c(C)[nH]c3ccccc23)cc1	8.9µM*	?	?	?	?
COC(=O)c1ccc(C(=O)Nc2ccc(N)cc2N)cc1	13µM*	-6%	-27%	7%	-2%
O=C(N/N=C/c1ccc2c(c1)OCO2)c1ccc(Br)o1	6%	7%	3%	-1%	-5%
CC[n+]1c(/C=C/c2ccc(N(C)C)cc2)ccc2ccccc21	3%	5%	-7%	-3%	-11%
N[C@@H](Cc1c[nH]c2ccc(O)cc12)C(=O)O	28µM*	?	?	-1%	3%
CC(=O)Oc1cc2c(c(C)c1OC(C)=O)CC=C1[C@]3(C)CC[C@]4(C)CC[C@@](C)(C(=O)O)CC4[C@]3(C)CC[C@]12C (stereo partly specified)	-13%	1%	-1%	-4%	-1%
Nc1ccc(C(=O)N(CCO)CCO)cc1	-6%	-2%	-3%	-2%	3%
O=c1c2ccccc2sn1-c1ccccc1	11µM*	?	-30%	-2%	-11%
C/C1=C\[C@@H](O)C(C(C)C)C(OC(=O)c2ccc(O)cc2)C/C(C)=C/CC1 (stereo partly specified)	.	.	.	-6%	-5%
Cc1cc(/C=C\c2ccc3cc(N(C)C)ccc3[n+]2C)c(C)n1-c1ccccc1	.	.	.	14µM*[fluorescent]	?
CC1(OC(=O)c2ccc(Cl)nc2)C(=O)C=C2C=C3CCCN3C=C2C1=O (stereo unspecified)	5µM*	?	-11%[11.6 µM]	-13%[11.2 µM]	5%[11.2 µM]
COc1ccc(N=Cc2c(O)c3ccccc3n2C(C)=O)cc1	16µM*	?	?	-3%	-5%
COC(=O)C(=O)/C=C(\O)c1ccc(C)cc1	22µM*	?	?	-6%	2%
O=C(O)C/C(=C\c1ccc(N2CCOCC2)c([N+](=O)[O-])c1)c1nc2ccccc2s1	14µM*	-2%	-13%	-4%	-1%
SMILES	Tau ThT inhib	Tau FP inhib	Tau fluor cs	TexasRed fluor	TRb SRC2 PPI
CC1C/C(=C/c2ccccn2)C(=O)/C(=C/c2ccccn2)C1 (stereo unspecified)	10µM*	8.9µM*	-14%	1%	-7%
Cc1sc2c(c1C)c(=O)n(-c1ccc(Cl)cc1)c(=O)n2Cc1cc(=O)n2cc(Br)ccc2n1	-8%	-10%	-14%	-1%	-4%
CN(C)c1ccc(C(=O)/C=C/c2ccc(Br)cc2)cc1	?	-8%	-16%	0%	-4%
CCOc1ccccc1NC(=O)C(=O)NCCc1sc(-c2cccc(F)c2)nc1C	-1%	-16%	-12%	0%	0%
Cc1n[nH]c(=O)nc1Nc1ccc(O)cc1	-18%	-9%	-17%	-3%	1%
COc1ccc(-c2nn(-c3ccccc3)cc2C(=O)Nc2nccs2)cc1	2%	28µM*	?	-3%	-3%
CN1/C(=C\C(=S)NC(=O)c2cccc(Br)c2)C(C)(C)c2ccccc21	7.1µM*	11%	9%	5%	12%
Nc1n[nH]c(C2CC2)c1N=Nc1ccc(Cl)cc1	10µM*	13%	16µM*[quencher]	-5%	-7%
O=C(c1cccs1)c1no[n+]([O-])c1C(=O)c1cccs1	?	?	?	-1%	-3%
CCN(CC)/C(Sc1ccccc1)=C(\C(Cl)=C(Cl)Cl)[N+](=O)[O-]	-12%	-5%	-3%	0%	-3%
CC1(C)CC(=O)C2=C(C1)NC1=C(C(=O)c3ccccc31)C2c1ccc(O)cc1 (stereo unspecified)	18µM*	14%	?	-6%	-1%
COc1ccc(N(C)C(=O)c2cc(S(=O)(=O)N3CCc4ccccc43)cn2C)c(OC)c1	-14%	13%	?	0.016µM*[quencher]	-20%
CCOC(=O)c1ccc(NC(=O)c2ccc3c(c2)c(C)c(C)n3Cc2ccc(F)cc2)cc1	-2%	?	-30%	-2%	4%
CC(=O)N1CCCc2cc(S(=O)(=O)N3CCN(c4ccccc4F)CC3)ccc21	-8%	-8%	-16%	4%	0%
Cc1nc2ccccc2nc1N/N=C/c1ccc(O)cc1	14µM*	12%	?	-7%	4%
O=c1c2c3c(sc2ncn1/N=C/c1ccc([N+](=O)[O-])o1)CCCC3	20µM*	-15%	?	1%	-3%
Nc1c(N2CCOCC2)cc(Cl)c2nonc12	16µM*	?	-25%	-1%	?
Cn1c(N=Nc2ccccc2)nc2ccccc21	5%	1%	2%	-9%	5%
Cc1nc(C)c(C(=O)Nc2ncc([N+](=O)[O-])s2)o1	25µM*	?	-23%	-10%	2%
Cc1ccccc1Cn1c(Oc2ccccc2F)nc2c1c(=O)n(C)c(=O)n2C	4%	-2%	-8%	-2%	11%
Cc1oc2c(cc(NS(=O)(=O)c3ccc(C(C)C)cc3)c3ccccc32)c1C(=O)O	?	6%	-14%	-22%	0%
Cc1n[nH]c(C)c1Sc1ccccc1N=Cc1cc(Cl)cc([N+](=O)[O-])c1O	10µM*	1%	-16%	12%	1%
